# Out of some 52,000 compounds screened, about 4,300 (8.3%) were called active. No stated cut-off is given here; in the data, active means survival mostly below about 52% (no sharp cut-off); inactive means mostly above about 56%. Shown is part of a subset that was picked to be rich in actives.
# Tested on: DeltatarO mutant
# Test: S. aureus survival, RN4220 and DeltatarO strains – OD600, teichoic acid synthesis inhibitors, primary screen (AID 463173)
# Conditions: S. aureus RN4220 wild type/DeltatarO growth, OD600, 18 h, stronger effect = lower value, screened at 18.75 µg/mL (by protocol)
row,Structure (SMILES),survival
1,COCCCNC(=O)N1[C@H](c2cccs2)[C@@H](C)C(=O)[C@@H](C)[C@@H]1c1cccs1,47% (inactive)
2,O=c1cc(O)c2ccccc2[nH]1,75% (inactive)
3,COc1ccc(Cl)cc1C(=O)NCc1nc(-c2cccc(C)c2)no1,48% (inactive)
4,CCOc1ccc(CCNC(=O)C2CC(=O)N(CCc3ccc(OC)c(OC)c3)C2)cc1OCC (stereo not given),91% (inactive)
5,Cc1ccccc1NS(=O)(=O)c1nnc(NC(=O)c2ccccc2C)s1,76% (inactive)
6,O=C(NCCCN1CCN(c2ccc(F)cc2)CC1)c1cnn(-c2ccc(F)cc2)c1-n1cccc1,70% (inactive)
7,O=C1CCCN1c1ccc(S(=O)(=O)N2CCCCC2)cc1,93% (inactive)
8,Cc1nc2ccccc2c2nc(N)nn12,85% (inactive)
9,COc1ccccc1NC(=O)Cn1c(=O)n(-c2cccc(Cl)c2)c(=O)c2sc3ccccc3c21,103% (inactive)
10,COc1ccc(-c2nc3n(n2)C(c2ccccc2OC)C(C(=O)Nc2cccnc2)=C(C)N3)cc1 (stereo not given),80% (inactive)
11,COC(=O)c1c(Oc2ccc(OC)cc2)nnc(-c2ccccc2)c1-c1ccccc1,101% (inactive)
12,Cc1ccccc1C(=O)Nc1sc2c(c1C(=O)NCc1ccco1)CCC(C(C)(C)C)C2 (stereo not given),109% (inactive)
13,COc1ccc2sc(N)nc2c1,93% (inactive)
14,Cc1cc(C)cc(N2CCn3c2nc2c3c(=O)n(CCCc3ccccc3)c(=O)n2C)c1,67% (inactive)
15,CCOC(=O)c1c(C)oc2nc(C)nc(NCC3CCN(Cc4ccc(C)cc4)CC3)c12,91% (inactive)
16,CCCCOc1ccc(CSCCN=C(N)N)cc1,1% (active)
17,CNC(=O)Cn1nc(-c2ccc(Cl)cc2)c2ccccc2c1=O,52% (inactive)
18,COc1ccc(-n2nc(C(=O)NCCc3ccc(OC)c(OC)c3)c3c4ccccc4n(C)c3c2=O)cc1Cl,95% (inactive)
19,Cc1cc(OCC(=O)N(Cc2ccc(N(C)C)cc2)C2CCS(=O)(=O)C2)cc(C)c1Cl (stereo not given),97% (inactive)
20,O=C(Nc1ccc(F)c(F)c1)C(c1ccccc1)N1Cc2ccccc2C1=O (stereo not given),102% (inactive)

row,Structure (SMILES),survival
1,Cc1ccc2c(c1)c1c3n2CCN(C(=O)Cn2c(-c4ccccc4)noc2=O)C3CCC1 (stereo not given),90% (inactive)
2,Cc1ccc(SCC(=O)Nc2ccc3oc(-c4ccc(F)cc4)nc3c2)cc1,80% (inactive)
3,COc1ccccc1NC(=O)c1c(NC(=O)COc2ccccc2)sc2c1CCCCC2,85% (inactive)
4,CC(C)(C)NC(=S)Nc1ccc2nccnc2c1,65% (inactive)
5,CCOc1ccc2oc(=O)cc(CN3CCN(c4ccc(Cl)cc4)CC3)c2c1,97% (inactive)
6,CCOc1ccc2nc(NC(=O)c3cc(=O)c4ccc(C)cc4o3)sc2c1,25% (active)
7,CCN(CCCNC(=O)CSc1cc(=O)n(CC)c2ccccc12)c1cccc(C)c1,38% (active)
8,CCc1ccc(NC(=O)CSc2ccccn2)cc1,89% (inactive)
9,Cc1ccccc1C(=O)Nc1sc2c(c1C(=O)N1CCCCC1)CCC(C(C)(C)C)C2 (stereo not given),-2% (active)
10,O=C(c1cc2c(=O)[nH]c3ccccc3c2s1)N1CCN(c2ccc(F)cc2)CC1,51% (inactive)
11,Cc1ccc(OCCn2c(CNc3ccccc3C)nc3ccccc32)cc1,42% (active)
12,CCCOc1ccc(OC(=O)c2c(-c3ccccc3Cl)noc2C)cc1,84% (inactive)
13,Cc1ccccc1CN1c2ccccc2-c2nc(SCC(=O)c3ccccc3)ncc2S1(=O)=O,102% (inactive)
14,C=Cc1ccc(Cn2c(C(=O)OC)cc3sc(C)cc32)cc1,27% (active)
15,Cc1ccc(CN(C(=O)COc2cccc([N+](=O)[O-])c2)c2ccccn2)o1,62% (inactive)
16,COc1ccc(-c2nc(SCC(=O)NC3CCCC3)c(-c3ccc(C)cc3)[nH]2)cc1OC,57% (inactive)
17,Cc1nnc(N2CCC(C(=O)N3CCCCC3)CC2)c2nn(-c3ccc(Cl)cc3)c(C)c12,95% (inactive)
18,O=c1c(S(=O)(=O)c2cccc(Cl)c2)cn(Cc2ccccc2)c2cc(N3CCOCC3)c(F)cc12,83% (inactive)
19,COC(=O)c1sccc1S(=O)(=O)N(CC(=O)NCc1ccccc1)c1ccc(C)cc1,95% (inactive)
20,Cc1cc(NS(=O)(=O)c2ccc3nc(-c4ccccc4)[nH]c3c2)ccc1Br,-2% (active)

row,Structure (SMILES),survival
1,CN(C)c1ccc(Nc2ncnc3sc4c(c23)CCCC4)cc1,106% (inactive)
2,COc1ccc(C(=O)N2CCC(C(=O)O)CC2)cc1,97% (inactive)
3,COc1ccc(OC)c(C2=NS(=O)(=O)N(C)C(C(=O)Nc3ccc(F)cc3F)=C2)c1,72% (inactive)
4,CC1CCN(S(=O)(=O)c2ccc(NC(=O)Nc3ccccc3)cc2)CC1,9% (active)
5,CCCn1c(N2CCN(C(=O)Nc3ccc(OC)cc3)CC2)nc2ccccc21,104% (inactive)
6,CC(C)NC(=O)N1[C@H](c2cccs2)[C@@H](C)C(=O)[C@@H](C)[C@@H]1c1cccs1,51% (inactive)
7,CCc1ccccc1NC(=O)c1cnn2c(C(F)(F)F)cc(-c3ccc(OC)c(OC)c3)nc12,46% (active)
8,COc1ccc(CCNc2nc(-c3ccc(C)cc3)cc(C(F)F)n2)cc1OC,87% (inactive)
9,CCn1ccc2cc(S(=O)(=O)N3CCCN(C(=O)Nc4ccccc4OC)CC3)ccc21,80% (inactive)
10,CCOC(=O)c1c(NC(=O)c2cc(-c3cccc(Cl)c3)on2)sc(C)c1C,56% (active)
11,COc1ccc(C(CC(=O)NCc2ccccc2Cl)N2Cc3ccccc3C2=O)cc1OC (stereo not given),80% (inactive)
12,Cc1c(-c2nsc(NC(=O)c3cccs3)n2)nnn1-c1ccc(Br)cc1,77% (inactive)
13,CN(C)CCN(Cc1ccco1)C(=O)c1cc2c(s1)-c1ccccc1OC2,69% (inactive)
14,Cc1ccc(OCc2nc3ccccc3n2CC(C)C)cc1,1% (active)
15,CCOC(=O)c1c(C)oc2ncnc(Nc3cc(C)cc(C)c3)c12,94% (inactive)
16,CCN1CCN(c2csc3ccc(C)cc3c2=O)CC1,74% (inactive)
17,COc1cc(CNCCSc2nnnn2C)ccc1OCc1c(F)cccc1Cl,58% (inactive)
18,COc1ccc(CNC(=O)CSc2nc(-c3ccc(OC)c(OC)c3)cc(C(F)(F)F)n2)cc1,72% (inactive)
19,Cc1ccc(CNC(=O)Cc2c(C(=O)O)c(C)cn2C)cc1,89% (inactive)
20,CCOC(=O)c1c(Nc2cccc(C(=O)OC)c2)nnc(-c2ccccc2)c1-c1ccccc1,16% (active)

# Reference: PubChem BioAssay AID463173 (ICCB-Longwood Screening Facility, Harvard Medical School, 2010)
